Measurements as given in PubChem BioAssay.
Activity calls are given as the source filed them.

Assays:
[1] = tested on: PRMT1 (protein arginine N-methyltransferase 1); experiment: small molecules binding arginine methyltransferase PRMT1 – biochemical, small-molecule microarray, 635 nm fluorescence, primary screen (AID 1088); conditions: higher = more signal;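 also: binding of Prmt1 protein to compounds spotted on small-molecule microarray slides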
[2] = growth effects on S. cerevisiae YJM789 – YJM789 clinical isolate, OD600, 24 h, basal, primary screen (AID 1089); conditions: higher = more signal, called active from +8 up or from −8 down;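 also: growth of clinical yeast isolate S. cerevisiae YJM 789 seeded 1000 cells per well; test concentration not given here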
[3] = S. pombe growth modifiers, basal conditions – strain 972, OD600, 24 h, no modulator, primary screen (AID 1090);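 also: basal condition with compound alone and no growth modifier present; test concentration not given here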; conditions: S. pombe 972 growth, higher = more signal, called active from +8 up or from −8 down
[4] = budding yeast growth modifiers under rapamycin – strain BY4716, OD600, 96 h, primary screen (AID 1091); also: test concentration not given here; conditions: S. cerevisiae BY4716 + rapamycin, higher = more signal, called active from +8 up or from −8 down
[5] = target: Torsin-1A-interacting protein 2 (Homo sapiens) (UniProt Q8NFQ8); experiment: small molecules binding lysate-expressed LULL1 – cell lysate, human LULL1 lysate, 635/667 nm fluorescence, primary screen (AID 1092); conditions: small-molecule microarray, hLULL1 lysate binding, 635 nm fluorescence; higher = more signal;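 also: probe is lysate of COS7 cells overexpressing human LULL1; score merges per-feature 667 nm fluorescence with signal-to-noise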
[6] = optical density change of DRC41 E. coli – strain DRC41, OD650, 24 h, E. coli filamentation project, primary screen (AID 1093);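 also: MC1000 strain lacking acrAB efflux and sulA so SOS filamentation is blocked; test concentration not given here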; conditions: E. coli DRC41 growth, higher = more signal, called active from +8 up or from −8 down
[7] = probe aLefty2 binding to arrayed compounds – biochemical, biotinylated probe, 635/667 nm fluorescence, primary screen (AID 1094); conditions: small-molecule microarray, higher = more signal;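 also: score merges spot fluorescence near 667 nm with spot signal-to-noise ratio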
[8] = tested on: Noggin (protein binding on small-molecule microarray); experiment: small molecules binding Noggin protein – biochemical, 635/667 nm fluorescence, primary screen (AID 1095); conditions: 635 nm fluorescence, higher = more signal;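 also: score merges 667 nm feature fluorescence with signal to noise over triplicate slides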
[9] = target: Neurogenic locus notch homolog protein 3 (Homo sapiens) (UniProt Q9UM47); experiment: small molecules binding NOTCH3 protein – biochemical, 635/667 nm fluorescence, primary screen (AID 1096); conditions: small-molecule microarray, 635 nm fluorescence, higher = more signal
[10] = probe aEGFR binding to arrayed compounds – biochemical, biotinylated probe, 635/667 nm fluorescence, primary screen (AID 1097); conditions: small-molecule microarray, higher = more signal;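 also: probe is a biotinylated anti-EGFR antibody binding compounds printed on slides; score combines fluorescence near 667 nm and signal to noise of each spot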

Torsin-1A-interacting protein 2 (Homo sapiens), sequence (Q8NFQ8 whole entry, looked up): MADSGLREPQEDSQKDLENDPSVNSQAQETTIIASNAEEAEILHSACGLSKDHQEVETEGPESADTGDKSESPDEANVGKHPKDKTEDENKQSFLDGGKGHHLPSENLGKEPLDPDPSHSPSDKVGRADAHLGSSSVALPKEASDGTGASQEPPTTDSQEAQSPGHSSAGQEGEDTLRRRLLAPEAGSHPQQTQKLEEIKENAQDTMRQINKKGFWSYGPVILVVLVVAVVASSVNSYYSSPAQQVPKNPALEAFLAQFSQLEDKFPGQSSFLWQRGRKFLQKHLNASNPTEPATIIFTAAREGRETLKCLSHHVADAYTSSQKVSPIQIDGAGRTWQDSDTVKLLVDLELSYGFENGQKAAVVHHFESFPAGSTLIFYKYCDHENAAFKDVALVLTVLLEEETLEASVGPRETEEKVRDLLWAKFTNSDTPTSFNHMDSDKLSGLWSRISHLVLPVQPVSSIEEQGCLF
Neurogenic locus notch homolog protein 3 (Homo sapiens), sequence (Q9UM47 whole entry, looked up): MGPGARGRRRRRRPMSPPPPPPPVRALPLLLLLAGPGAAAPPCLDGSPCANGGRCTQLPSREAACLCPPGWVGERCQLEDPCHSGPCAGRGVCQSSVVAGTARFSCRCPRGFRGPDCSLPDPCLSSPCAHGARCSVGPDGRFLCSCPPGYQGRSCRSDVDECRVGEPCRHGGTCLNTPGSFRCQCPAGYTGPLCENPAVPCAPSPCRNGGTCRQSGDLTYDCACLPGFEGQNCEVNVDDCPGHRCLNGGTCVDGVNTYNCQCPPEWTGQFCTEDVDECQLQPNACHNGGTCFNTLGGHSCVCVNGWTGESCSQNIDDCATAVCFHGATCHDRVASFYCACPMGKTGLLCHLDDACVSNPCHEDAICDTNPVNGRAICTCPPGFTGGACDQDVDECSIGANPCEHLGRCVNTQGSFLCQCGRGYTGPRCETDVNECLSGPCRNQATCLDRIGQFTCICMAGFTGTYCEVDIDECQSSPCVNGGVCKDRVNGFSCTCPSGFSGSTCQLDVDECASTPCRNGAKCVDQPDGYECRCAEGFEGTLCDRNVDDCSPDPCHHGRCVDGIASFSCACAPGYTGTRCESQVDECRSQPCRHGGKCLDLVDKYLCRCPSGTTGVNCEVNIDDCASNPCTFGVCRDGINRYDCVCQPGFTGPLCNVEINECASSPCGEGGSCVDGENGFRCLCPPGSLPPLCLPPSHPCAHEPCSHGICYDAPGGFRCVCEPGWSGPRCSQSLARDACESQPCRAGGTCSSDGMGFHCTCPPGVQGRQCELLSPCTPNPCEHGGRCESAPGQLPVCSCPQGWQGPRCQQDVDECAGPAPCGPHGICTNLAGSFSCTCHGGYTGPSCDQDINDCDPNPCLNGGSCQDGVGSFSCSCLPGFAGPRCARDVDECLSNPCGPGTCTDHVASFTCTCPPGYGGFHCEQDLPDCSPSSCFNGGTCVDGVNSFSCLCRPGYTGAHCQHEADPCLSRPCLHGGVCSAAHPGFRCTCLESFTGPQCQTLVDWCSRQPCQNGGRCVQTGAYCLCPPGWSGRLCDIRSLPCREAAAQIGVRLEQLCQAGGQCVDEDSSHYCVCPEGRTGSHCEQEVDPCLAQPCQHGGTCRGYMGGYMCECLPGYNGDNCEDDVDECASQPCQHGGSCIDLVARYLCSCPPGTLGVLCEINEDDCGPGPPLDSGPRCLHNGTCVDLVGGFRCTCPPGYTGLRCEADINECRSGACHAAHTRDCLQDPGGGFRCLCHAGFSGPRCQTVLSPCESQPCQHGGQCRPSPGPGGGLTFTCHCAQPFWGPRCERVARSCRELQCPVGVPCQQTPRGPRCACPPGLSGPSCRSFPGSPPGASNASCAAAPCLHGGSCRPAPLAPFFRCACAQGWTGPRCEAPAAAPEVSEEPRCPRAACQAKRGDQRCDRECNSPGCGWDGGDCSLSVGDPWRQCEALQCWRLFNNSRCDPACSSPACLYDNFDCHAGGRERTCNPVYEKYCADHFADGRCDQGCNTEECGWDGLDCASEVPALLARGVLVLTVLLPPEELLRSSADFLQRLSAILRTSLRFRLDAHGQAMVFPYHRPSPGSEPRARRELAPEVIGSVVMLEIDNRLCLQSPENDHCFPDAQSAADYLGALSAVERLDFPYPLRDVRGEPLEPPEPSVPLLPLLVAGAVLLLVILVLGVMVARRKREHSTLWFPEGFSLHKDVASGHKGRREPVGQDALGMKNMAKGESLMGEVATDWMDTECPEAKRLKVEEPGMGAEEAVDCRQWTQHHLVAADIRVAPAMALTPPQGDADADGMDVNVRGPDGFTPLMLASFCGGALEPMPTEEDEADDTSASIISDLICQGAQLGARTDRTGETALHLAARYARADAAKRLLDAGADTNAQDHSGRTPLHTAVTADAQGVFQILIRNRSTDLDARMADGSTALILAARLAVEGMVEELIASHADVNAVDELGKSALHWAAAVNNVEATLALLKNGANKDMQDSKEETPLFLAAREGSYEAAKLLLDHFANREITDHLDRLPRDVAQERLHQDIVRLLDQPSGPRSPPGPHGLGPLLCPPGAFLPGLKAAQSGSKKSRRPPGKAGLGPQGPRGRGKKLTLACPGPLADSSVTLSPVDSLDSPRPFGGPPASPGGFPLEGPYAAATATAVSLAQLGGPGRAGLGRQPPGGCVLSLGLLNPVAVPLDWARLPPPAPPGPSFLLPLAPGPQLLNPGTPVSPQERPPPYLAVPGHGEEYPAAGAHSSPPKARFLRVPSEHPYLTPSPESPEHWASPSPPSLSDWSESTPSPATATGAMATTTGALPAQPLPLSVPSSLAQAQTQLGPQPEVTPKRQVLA

Structure (SMILES)	composite z-score [1]	z-score [2]	z-score [3]	z-score [4]	composite z-score [5]	z-score [6]	composite z-score [7]	composite z-score [8]	composite z-score [9]	composite z-score [10]
COc1ccc(COC(=O)NN=C2C[C@@H](O)[C@@H](O)[C@@H]3[C@@H]4C(=O)N([C@@H](C)c5ccccc5)C(=O)[C@@H]4CC[C@@H]23)cc1	-0.0948	-0.735 (inactive)	0.207 (inactive)	-0.206 (inactive)	-0.0022	0.918 (inactive)	0.0378	0.574	0.128	-0.103
COCOc1ccc(Br)cc1C(=O)C=Cc1ccc2c(c1)OCO2	0.253	-0.827 (inactive)	-7.01 (inactive)	32.1 (active)	-0.57	0.368 (inactive)	-0.16	0.698	0.0871	-0.0834
COCC#Cc1ccc([C@@H]2N[C@H](C(=O)O)CC[C@H]2C)cc1	0.13	-1.63 (inactive)	-1.81 (inactive)	-1.34 (inactive)	0.237	0.874 (inactive)	-0.186	0.165	-0.54	-0.0953
C=CC[C@@H]1C=C[C@H](ON=C(C)CCN2CCCc3nc(C)c(C)cc32)[C@@H](CO)O1	1.4	-0.367 (inactive)	0.323 (inactive)	-0.184 (inactive)	0.644	1.05 (inactive)	0.475	1.09	0.946	0.142
COc1cccc([C@H]2Oc3ccc(OC)cc3C(=NO[C@@H](C)c3cc(-c4c(C)cc(C)cc4C)no3)[C@@H]2O)c1	-0.506	0.463 (inactive)	1.49 (inactive)	0.626 (inactive)	-0.141	-0.169 (inactive)	0.25	-2.14	-2.58	-0.434
CC[C@@H](c1ccccc1)n1c(=O)n2n(c1=O)[C@H]1[C@H](O)[C@@H]3O[C@@H]3C(=NOCc3ccccc3)[C@H]1CC2	-0.454	0.183 (inactive)	-1.17 (inactive)	0.191 (inactive)	0.786	-0.866 (inactive)	-0.132	1.3	0.81	-0.0824
CCCC[C@H]1CN2[C@@H](CC[C@@H](C)[C@@H]2c2ccc(Br)cc2)C(=O)O1	1.56	0.149 (inactive)	-16.5 (active)	-0.435 (inactive)	1.28	0.0173 (inactive)	-0.109	0.444	0.728	-0.0616
CC(=O)OC[C@H]1O[C@@H](ON=C(C)CCC(=O)OC[C@H]2O[C@H](C#Cc3ccccc3)C=C[C@@H]2Oc2ccc(C)cc2)[C@H](OC(C)=O)[C@@H](OC(C)=O)[C@@H]1OC(C)=O	1.54	0.82 (inactive)	0.882 (inactive)	-0.211 (inactive)	2.3	0.142 (inactive)	-0.122	1.36	0.936	-0.0455
CCN1C(=O)[C@H]2[C@H]3[C@H](O)[C@H](O)CC(=NNC(=O)OCc4ccccc4)[C@@H]3CC[C@H]2C1=O	-0.738	-0.0309 (inactive)	-0.277 (inactive)	-0.133 (inactive)	0.614	0.801 (inactive)	-0.044	-0.0412	-0.0028	-0.118
CC(CCN1CCCCc2nc(C)c(C)cc21)=NO[C@@H](C)c1cc(-c2c(C)cc(C)cc2C)no1	0.0804	-1.73 (inactive)	-10.2 (active)	-0.199 (inactive)	-0.745	0.486 (inactive)	-0.126	-0.0547	-1.55	-0.343
CCOC(=O)NN=C1C[C@@H](O)[C@@H](O)[C@@H]2[C@@H]3C(=O)N(CC)C(=O)[C@@H]3CC[C@H]12	-0.0481	0.213 (inactive)	0.324 (inactive)	0.71 (inactive)	0.458	0.312 (inactive)	-0.25	0.583	-0.387	-0.034
CC=CC1=C(CO)[C@H](O)[C@H]2O[C@H]2[C@@H]1O	0.028	0.285 (inactive)	1.03 (inactive)	-0.258 (inactive)	0.0048	0.712 (inactive)	-0.221	0.59	0.429	-0.128
O=C1[C@H]2[C@H]3[C@H](O)[C@H](O)CC(=NO[C@@H]4O[C@H](CO)[C@@H](O)[C@H](O)[C@H]4O)[C@H]3CC[C@H]2C(=O)N1C[C@@H]1CCCO1	-0.099	0.539 (inactive)	0.944 (inactive)	0.734 (inactive)	-0.162	0.457 (inactive)	0.0136	0.379	0.0492	-0.0578
C[C@@H]1CC[C@H]2C(=O)O[C@@H](CN=[N+]=[N-])CN2[C@H]1c1ccc(Br)cc1	1.34	1.85 (inactive)	-10.5 (active)	32.7 (active)	1.69	0.176 (inactive)	-0.15	0.553	0.679	-0.104
COC(=O)[C@H](CCSC)NC(=O)CC=C[C@@H](C)CO	1.53	0.0662 (inactive)	0.319 (inactive)	0.451 (inactive)	1.3	0.612 (inactive)	-0.0944	1.54	0.703	0.493
CCN1C(=O)[C@H]2[C@H]3[C@H](O)[C@H](O)CC(=NO[C@@H](C)c4cc(-c5c(C)cc(C)cc5C)no4)[C@@H]3CC[C@H]2C1=O	1.55	-0.393 (inactive)	-1.15 (inactive)	-0.875 (inactive)	2	1.16 (inactive)	-0.0283	0.529	0.994	0.123
CC(C)(C)N1C(=O)[C@H]2[C@H]3[C@H](O)[C@H](O)CC(=NNC(=O)OCc4ccccc4)[C@@H]3CC[C@H]2C1=O	0.561	-0.668 (inactive)	0.588 (inactive)	9.42 (active)	0.883	0.45 (inactive)	-0.0824	0.457	0.586	0.172
COc1ccc(COC(=O)NN=C2C[C@@H](O)[C@@H](O)[C@@H]3[C@@H]4C(=O)N(C[C@@H]5CCCO5)C(=O)[C@@H]4CC[C@H]23)cc1	-0.478	-0.0944 (inactive)	0.247 (inactive)	-0.0457 (inactive)	0.43	-0.5 (inactive)	0.258	-0.809	-0.398	-0.211
CC(C)[C@@H](OCc1ccccc1)[C@H](C)CON=C1[C@H]2CCn3c(=O)n(-c4ccccc4)c(=O)n3[C@H]2[C@H](O)[C@@H]2O[C@H]12	0.462	-1.48 (inactive)	-7.06 (inactive)	-0.882 (inactive)	1.56	0.222 (inactive)	-0.0063	0.439	0.597	-0.067
CCc1cc2c(nc1CC)CCN(CCC(C)=NO[C@@H]1O[C@H](COC(C)=O)[C@@H](OC(C)=O)[C@H](OC(C)=O)[C@H]1OC(C)=O)C2	1.55	-0.149 (inactive)	-0.35 (inactive)	0.143 (inactive)	0.809	-0.551 (inactive)	-0.0271	1.06	1.1	0.131
C[C@H]1C=CCC(=O)OC[C@H](C)C(=O)N2CCC[C@H]2C(=O)OC1	1.54	0.94 (inactive)	0.499 (inactive)	-0.0933 (inactive)	-1.44	0.0085 (inactive)	-0.228	2.09	0.373	0.177
COC(=O)[C@H](C)NC(=O)CCC1CC(OC(=O)NCCc2ccc(F)cc2)CC2(CCCC(COC(=O)NCCOc3ccccc3)O2)O1 (stereo not given in full)	1.46	-0.233 (inactive)	0.927 (inactive)	1.12 (inactive)	2.64	0.219 (inactive)	-0.0073	0.724	1.06	-0.106
CC(=O)OC[C@H]1O[C@H](CC=NOC[C@@H](O)[C@H]2O[C@@H]3OC(C)(C)O[C@@H]3[C@H]2O)C=C[C@@H]1OC(C)=O	0.739	0.561 (inactive)	1.09 (inactive)	0.541 (inactive)	2.25	0.72 (inactive)	-0.0708	0.441	0.492	-0.0035
COc1ccc(COC(=O)NN=C2C[C@@H](O)[C@@H](O)[C@@H]3[C@@H]4C(=O)N(c5cccc(Oc6ccccc6)c5)C(=O)[C@@H]4CC[C@H]23)cc1	-0.412	0.135 (inactive)	-0.655 (inactive)	-0.693 (inactive)	0.717	1.02 (inactive)	0.297	-0.476	0.148	-0.109
C#CCCCON=C1C[C@@H](O)[C@@H](O)[C@@H]2[C@@H]3C(=O)N(C4CCCCC4)C(=O)[C@@H]3CC[C@@H]12	0.335	-1.83 (inactive)	-1.61 (inactive)	-1.07 (inactive)	1.01	0.862 (inactive)	-0.118	0.454	0.358	-0.0409
CC(=O)OC[C@H]1O[C@H](CC=NO[C@@H](C)c2cn([C@H](CO)Cc3ccccc3)nn2)C=C[C@@H]1OC(C)=O	1.56	-0.283 (inactive)	-0.359 (inactive)	-0.346 (inactive)	0.96	-0.477 (inactive)	-0.0137	0.336	0.55	0.0035
O=C1CCCC=C1C(O)C1CCCCC1 (stereo not given)	-0.784	-0.711 (inactive)	0.214 (inactive)	-0.478 (inactive)	0.2	0.805 (inactive)	-0.0279	-0.0241	0.0627	-0.294
CCOC(=O)[C@H](Cc1ccccc1)NC(=O)CCC1CC(OC(=O)NCc2cccc3ccccc23)CC2(CCCC(COC(=O)NCc3ccc4c(c3)OCO4)O2)O1 (stereo not given in full)	-0.0058	0.549 (inactive)	-0.02 (inactive)	0.743 (inactive)	1.8	0.951 (inactive)	-0.139	0.453	0.227	0.104
CN1CCc2nc(-c3ccccc3)c(-c3ccccc3)cc2C1	-0.288	0.0301 (inactive)	0.173 (inactive)	-1.35 (inactive)	-0.0501	0.697 (inactive)	0.361	0.405	0.157	-0.0382
CCN1C(=O)[C@H]2[C@H]3[C@H](O)[C@H](O)CC(=NO[C@H](C)c4cn([C@H](CO)Cc5ccccc5)nn4)[C@@H]3CC[C@H]2C1=O	1.4	-0.444 (inactive)	0.121 (inactive)	-0.371 (inactive)	1.59	0.607 (inactive)	-0.207	0.496	0.89	-0.0132
